The source of these data is the supplement of paper PMC10037445.

The subject of assay [1] is RAW-Dual. The experiment in a line: NF-kB SEAP reporter activity, fold change vs agonist alone; higher = enhanced NF-kB activity. As to conditions: library stock concentration (final ~1000-fold dilution): 10 mM. Put shortly: (§1)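 RAW-Dual macrophages were seeded in DMEM at 50,000 cells/well in 384-well plates, given 50 nL of library stock by pin tool, and given a PRR agonist 1 h later. Plates were held at 37 °C, 5% CO2 for 20 hours, after which supernatant was read for IRF by QuantiLuc luminescence and for NF-κB by QuantiBlue absorbance at 620 nm. Reporter activity is expressed as fold change over wells that received agonist alone. A well was called cytotoxic when IncuCyte confluency fell below 70% of agonist controls in both mask sets.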

Assay [2] relates to RAW-Dual. The experiment in a line: NF-kB SEAP reporter activity, fold change vs agonist alone; cytotoxicity flag (confluency mask): not cytotoxic; library stock concentration (final ~1000-fold dilution): 10 mM; higher = enhanced NF-kB activity. Put shortly: as §1
Assay [3] has as its system RAW-Dual. Description: NF-kB SEAP reporter activity, fold change vs agonist alone; cytotoxicity flag (confluency mask): cytotoxic (confluency <70% of control); library stock concentration (final ~1000-fold dilution): 10 mM; higher = enhanced NF-kB activity. The method, boiled down: as §1
Where [4] appears, read: cytotoxicity flag (confluency mask): not cytotoxic, agonist: Imiquimod (TLR7) […].
Setting [5] is: cytotoxicity flag (confluency mask): not cytotoxic, agonist: MPLA (TLR4) […].
Where [6] appears, read: agonist: ODN 1826 (TLR9) 0.5 ug/mL.
Setting [7] is: agonist: Pam2CSK4 (TLR2/6) 0.1 ug/mL.
[8] abbreviates: agonist: Pam3CSK4 (TLR2/1) 0.1 ug/mL.

Where “and” joins values, the source holds several entries; their conditions need not be identical. Identical values can stand only once. The full ranking holds about 2,900 compounds; the median of “NF-kB SEAP reporter activity, fold change vs agonist alone” is about 0.99, and the highest 2% start at about 2.6. This is one part of a sample in which the highest values are shown more often than they occur.

`COc1cc(C)[nH]c(=O)c1CNC(=O)c1c(C)n(C(C)C2CCOCC2)c2ccccc12` (configuration not stated): the “NF-kB SEAP reporter activity” value with RAW-Dual [1] (setting [4]) came to 0.902; with RAW-Dual [1] (setting [5]) it was 1.02; in the assay with RAW-Dual [2] (agonist: LPS (TLR4) 0.1 ug/mL), 1.26; in the assay on RAW-Dual [2] (setting [6]), 1.05; in the assay on RAW-Dual [2] (setting [7]), 0.992; in the assay with RAW-Dual [2] (setting [8]), 0.786.
As for `Cl[Te]1(Cl)(Cl)OCCO1.N`, the “NF-kB SEAP reporter activity” value in the assay with RAW-Dual [1] (setting [4]) is 0.792; with RAW-Dual [1] (setting [5]) it was 0.899; in the assay on RAW-Dual [2] (agonist: LPS (TLR4) 0.1 ug/mL), 1.39; with RAW-Dual [2] (setting [6]), 0.846; with RAW-Dual [2] (setting [7]) it was 0.912; in the assay with RAW-Dual [2] (setting [8]) it was 1.28.
In the case of `CCCCCc1cc(O)cc(O)c1`, the “NF-kB SEAP reporter activity” value was determined as 0.946 in the assay with RAW-Dual [1] (setting [5]); 1.11 in the assay with RAW-Dual [2] (agonist: LPS (TLR4) 0.1 ug/mL); 0.427 in the assay with RAW-Dual [2] (setting [6]); 0.966 in the assay on RAW-Dual [2] (setting [7]); 0.739 with RAW-Dual [2] (setting [8]).
In the case of `CCCCCCC[n+]1ccc(-c2cc[n+](CCCCCCC)cc2)cc1`, the “NF-kB SEAP reporter activity” value worked out at 1.32 in the assay with RAW-Dual [1] (setting [4]); 2.11 with RAW-Dual [1] (setting [5]); 3.95 in the assay on RAW-Dual [2] (agonist: LPS (TLR4) 0.1 ug/mL); 1.17 in the assay on RAW-Dual [2] (setting [6]); 1.02 with RAW-Dual [2] (setting [7]); 1.14 in the assay with RAW-Dual [2] (setting [8]).
`O=C([O-])C(Cl)Cl.[Na+]`: the “NF-kB SEAP reporter activity” value was 1.11 and 0.906 in the assay on RAW-Dual [2] (agonist: LPS (TLR4) 0.1 ug/mL); 1.14 and 0.982 in the assay with RAW-Dual [2] (setting [6]); 1.11 and 0.989 in the assay on RAW-Dual [2] (setting [7]); 1.19 and 1.32 with RAW-Dual [2] (setting [8]).
For `CCNc1nc(Cl)nc(NC(C)C)n1`, the “NF-kB SEAP reporter activity” value worked out at 1.29 with RAW-Dual [1] (setting [5]); 1.55 in the assay on RAW-Dual [2] (agonist: LPS (TLR4) 0.1 ug/mL); 1.4 with RAW-Dual [2] (setting [6]); 1.5 with RAW-Dual [2] (setting [7]); 1.67 in the assay with RAW-Dual [2] (setting [8]).
For `COc1ccc2c(c1OC)CN1CCc3cc4c(cc3C1C2)OCO4` (configuration not stated), the “NF-kB SEAP reporter activity” value with RAW-Dual [1] (setting [5]) came out at 1; in the assay with RAW-Dual [2] (agonist: LPS (TLR4) 0.1 ug/mL), 1.21; with RAW-Dual [2] (setting [6]), 1.04; with RAW-Dual [2] (setting [7]) it was 0.89; in the assay with RAW-Dual [2] (setting [8]), 1.26.
On to `COc1cc(C2c3cc4c(cc3C(O)C3COC(=O)C23)OCO4)cc(OC)c1OC` (configuration not stated), for which the “NF-kB SEAP reporter activity” value with RAW-Dual [1] (cytotoxicity flag (confluency mask): cytotoxic (confluency <70% of control), agonist: Imiquimod (TLR7) […]) was determined as 1.61; in the assay with RAW-Dual [1] (cytotoxicity flag (confluency mask): cytotoxic (confluency <70% of control), agonist: MPLA (TLR4) […]), 1.92; in the assay on RAW-Dual [3] (agonist: LPS (TLR4) 0.1 ug/mL), 5.49; in the assay with RAW-Dual [3] (setting [6]) it was 2.81; in the assay on RAW-Dual [3] (setting [7]), 1.6; in the assay with RAW-Dual [3] (setting [8]) it was 2.18.
As to `COc1cc(C2c3cc4c(cc3C(O)C3COC(=O)C23)OCO4)cc(OC)c1O` (configuration not stated), the “NF-kB SEAP reporter activity” value was determined as 2.53 in the assay with RAW-Dual [1] (setting [4]); 2.24 in the assay with RAW-Dual [1] (setting [5]); 3.91 in the assay on RAW-Dual [2] (agonist: LPS (TLR4) 0.1 ug/mL); 3.47 in the assay on RAW-Dual [2] (setting [6]); 2.24 with RAW-Dual [2] (setting [7]); 2.24 in the assay with RAW-Dual [2] (setting [8]).
In the case of `CC[N+](C)(CC)CCOC(=O)C(O)(c1ccccc1)c1ccccc1`, the “NF-kB SEAP reporter activity” value amounted to 1.01 in the assay with RAW-Dual [1] (setting [5]); 0.821 in the assay with RAW-Dual [2] (agonist: LPS (TLR4) 0.1 ug/mL); 0.989 with RAW-Dual [2] (setting [6]); 0.934 in the assay with RAW-Dual [2] (setting [7]); 1.39 in the assay on RAW-Dual [2] (setting [8]).
For `COc1cc(-n2c(S)nc3ccccc3c2=O)c(Cl)cc1Cl`, the “NF-kB SEAP reporter activity” value in the assay with RAW-Dual [1] (setting [4]) was determined as 0.851; in the assay on RAW-Dual [1] (setting [5]) it was 0.953; in the assay with RAW-Dual [2] (agonist: LPS (TLR4) 0.1 ug/mL), 1.4; in the assay with RAW-Dual [2] (setting [6]) it was 0.842; with RAW-Dual [2] (setting [7]), 0.849; with RAW-Dual [2] (setting [8]) it was 0.826.
For `CCC1(c2c[nH]cn2)Cc2ccccc2C1.Cl`, the “NF-kB SEAP reporter activity” value stood at 0.931 in the assay on RAW-Dual [1] (setting [5]); 0.796 in the assay with RAW-Dual [2] (agonist: LPS (TLR4) 0.1 ug/mL); 0.745 in the assay on RAW-Dual [2] (setting [6]); 0.9 with RAW-Dual [2] (setting [7]); 0.997 in the assay with RAW-Dual [2] (setting [8]).
On to `CN1C2CCC1CC(=O)C2`, for which the “NF-kB SEAP reporter activity” value with RAW-Dual [1] (setting [4]) was found to be 1.66; with RAW-Dual [1] (setting [5]) it was 1.16; in the assay with RAW-Dual [2] (agonist: LPS (TLR4) 0.1 ug/mL), 0.911; with RAW-Dual [2] (setting [6]) it was 1.6; in the assay with RAW-Dual [2] (setting [7]), 1; in the assay on RAW-Dual [2] (setting [8]), 1.54.
In the case of `CCC1CN2CCC3(C(=O)Nc4ccccc43)C2CC1/C(=C\OC)C(=O)OC` (configuration not stated), the “NF-kB SEAP reporter activity” value in the assay on RAW-Dual [1] (setting [4]) was 0.907; in the assay on RAW-Dual [1] (setting [5]), 1.25; with RAW-Dual [2] (agonist: LPS (TLR4) 0.1 ug/mL) it was 1.1; with RAW-Dual [2] (setting [6]) it was 0.873; in the assay with RAW-Dual [2] (setting [7]), 0.87; with RAW-Dual [2] (setting [8]) it was 0.852.
